Laboratory results reported in the supplement of paper PMC10849652.
Of roughly 7,900 targets only a part is listed; those with a hit were picked by preference. About 0.6% of all pairs of compound and target were hits.

Tests used:
Assay in all cases: log2 fold change, soluble protein after heating vs DMSO (PISA); higher = thermal stabilisation; K562 cells, 10 uM, 30 min; active = over 0.2 and 3.5 SD of the protein, either way, in both replicates (recomputed)
[1] = compound: C1=CC=C(C=C1)[C@H](COC2=CC3=C(C=C2)NC(=O)N3)NC(=O)C4=CC=CN(C4=O)CC5=CC(=C(C=C5)F)F
Outline: (§1)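 Soluble protein was quantified by TMTpro 16plex LC-MS/MS after channel sums were equalised. It was obtained as the supernatant after 21,000xg for 90 min from pooled aliquots of K562 cells (2×10^6 cells/mL, 10 μM compound, 30 min) heated for 3 min across 48°C-58°C and extracted in PBS with 0.5% NP-40 at 4°C. Thermal stability values are relative to control samples and come from duplicates. They are given as log2 fold changes.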

[2] = compound: CC1=C(SC2=C1C(=N[C@H](C3=NN=C(N32)C)CC(=O)N)C4=CC=C(C=C4)Cl)C
Outline: as §1

[3] = compound: CC1=C2C(=CC=C1)N=C(N(C2=O)C3=CC=CC=C3C)CN4C=NC5=C(N=CN=C54)N
Outline: as §1

[4] = compound: Cc1sc2c(c1C)C(c1ccc(Cl)cc1)=N[C@@H](CC(=O)OC(C)(C)C)c1nnc(C)n1-2
Outline: as §1

[5] = compound: c1ccc([C@@H]2C[C@H]2NC2CCNCC2)cc1
Outline: as §1

Measured: log2 fold change

MAGI1 (UniProt Q96QZ7)
Sequence of UniProt Q96QZ7 (Q96QZ7 whole entry, looked up): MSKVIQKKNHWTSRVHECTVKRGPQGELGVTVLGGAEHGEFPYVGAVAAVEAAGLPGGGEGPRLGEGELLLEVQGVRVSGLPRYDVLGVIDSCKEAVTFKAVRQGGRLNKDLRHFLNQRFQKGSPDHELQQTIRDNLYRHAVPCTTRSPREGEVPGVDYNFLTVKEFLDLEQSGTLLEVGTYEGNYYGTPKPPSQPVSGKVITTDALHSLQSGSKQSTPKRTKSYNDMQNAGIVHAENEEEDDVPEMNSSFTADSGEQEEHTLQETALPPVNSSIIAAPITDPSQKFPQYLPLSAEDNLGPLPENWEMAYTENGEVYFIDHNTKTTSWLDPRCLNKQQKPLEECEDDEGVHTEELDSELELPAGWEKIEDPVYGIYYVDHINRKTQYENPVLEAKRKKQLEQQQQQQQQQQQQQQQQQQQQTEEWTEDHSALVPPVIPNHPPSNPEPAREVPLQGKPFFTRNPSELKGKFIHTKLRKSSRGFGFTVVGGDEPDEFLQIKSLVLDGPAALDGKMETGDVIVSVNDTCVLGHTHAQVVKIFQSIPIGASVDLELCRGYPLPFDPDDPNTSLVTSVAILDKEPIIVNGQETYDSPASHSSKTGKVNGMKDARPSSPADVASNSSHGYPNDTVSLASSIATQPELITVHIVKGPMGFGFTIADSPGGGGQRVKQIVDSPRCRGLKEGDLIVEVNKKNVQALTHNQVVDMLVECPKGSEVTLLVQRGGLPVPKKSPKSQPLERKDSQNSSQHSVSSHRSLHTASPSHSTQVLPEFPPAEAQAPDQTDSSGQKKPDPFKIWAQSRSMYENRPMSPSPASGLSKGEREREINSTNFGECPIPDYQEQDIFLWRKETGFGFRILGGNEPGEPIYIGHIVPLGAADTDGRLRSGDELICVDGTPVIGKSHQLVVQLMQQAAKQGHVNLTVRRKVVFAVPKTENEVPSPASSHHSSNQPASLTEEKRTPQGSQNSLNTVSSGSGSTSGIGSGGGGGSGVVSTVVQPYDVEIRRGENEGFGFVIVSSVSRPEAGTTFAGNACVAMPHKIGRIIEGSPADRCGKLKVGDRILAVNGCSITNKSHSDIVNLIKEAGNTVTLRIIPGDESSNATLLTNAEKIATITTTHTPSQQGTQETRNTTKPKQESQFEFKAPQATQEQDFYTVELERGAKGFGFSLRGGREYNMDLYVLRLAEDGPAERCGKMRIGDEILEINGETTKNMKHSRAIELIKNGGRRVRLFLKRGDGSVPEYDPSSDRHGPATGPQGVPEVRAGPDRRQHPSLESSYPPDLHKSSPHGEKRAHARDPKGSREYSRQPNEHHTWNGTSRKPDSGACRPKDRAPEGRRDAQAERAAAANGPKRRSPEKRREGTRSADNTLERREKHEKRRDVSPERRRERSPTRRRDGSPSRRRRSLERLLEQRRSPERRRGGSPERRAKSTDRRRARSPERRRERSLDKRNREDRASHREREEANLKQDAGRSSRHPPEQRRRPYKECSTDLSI
inactive: [1] 0.025 | [2] -0.026 | [3] -0.005 | [4] 0.054 | [5] -0.016

MDN1 (UniProt Q9NU22)
inactive: [1] -0.08 | [2] 0.041 | [3] 0.059 | [4] -0.054 | [5] -0.049

MASTL (UniProt Q96GX5)
inactive: [1] 0.047 | [2] 0.081 | [3] 0.009 | [5] -0.02

IPO11 isoform 2 (UniProt Q9UI26)
Sequence of UniProt Q9UI26 (Q9UI26 whole entry, looked up): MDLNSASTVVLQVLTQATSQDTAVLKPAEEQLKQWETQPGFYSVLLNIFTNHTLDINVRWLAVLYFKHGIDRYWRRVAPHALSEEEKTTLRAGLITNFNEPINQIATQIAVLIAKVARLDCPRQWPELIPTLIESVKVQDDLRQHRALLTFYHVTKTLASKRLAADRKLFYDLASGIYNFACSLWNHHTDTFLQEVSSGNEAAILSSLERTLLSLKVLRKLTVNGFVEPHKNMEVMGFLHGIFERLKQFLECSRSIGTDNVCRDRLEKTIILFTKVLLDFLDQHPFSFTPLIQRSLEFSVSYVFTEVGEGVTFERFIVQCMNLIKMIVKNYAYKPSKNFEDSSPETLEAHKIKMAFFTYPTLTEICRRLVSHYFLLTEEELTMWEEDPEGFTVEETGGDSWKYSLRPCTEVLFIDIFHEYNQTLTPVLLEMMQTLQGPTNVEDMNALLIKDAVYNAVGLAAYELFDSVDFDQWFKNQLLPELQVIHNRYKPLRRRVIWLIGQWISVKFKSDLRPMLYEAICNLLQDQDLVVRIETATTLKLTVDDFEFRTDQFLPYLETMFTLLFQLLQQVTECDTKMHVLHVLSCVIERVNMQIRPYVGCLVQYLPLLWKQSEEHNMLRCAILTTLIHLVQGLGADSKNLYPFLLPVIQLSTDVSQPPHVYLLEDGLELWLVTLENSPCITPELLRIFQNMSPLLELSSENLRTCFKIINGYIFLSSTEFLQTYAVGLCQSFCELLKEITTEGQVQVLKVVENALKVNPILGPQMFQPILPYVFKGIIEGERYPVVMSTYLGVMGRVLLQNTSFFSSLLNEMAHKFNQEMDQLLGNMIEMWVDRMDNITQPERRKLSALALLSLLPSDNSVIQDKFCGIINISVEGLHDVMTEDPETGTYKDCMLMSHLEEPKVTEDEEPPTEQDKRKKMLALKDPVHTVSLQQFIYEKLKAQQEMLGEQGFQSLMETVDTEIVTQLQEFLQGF
inactive: [1] 0.048 | [2] 0.064 | [3] 0.01 | [4] 0.013 | [5] 0.001

MAGEC2 (UniProt Q9UBF1)
Sequence of UniProt Q9UBF1 (Q9UBF1 whole entry, looked up): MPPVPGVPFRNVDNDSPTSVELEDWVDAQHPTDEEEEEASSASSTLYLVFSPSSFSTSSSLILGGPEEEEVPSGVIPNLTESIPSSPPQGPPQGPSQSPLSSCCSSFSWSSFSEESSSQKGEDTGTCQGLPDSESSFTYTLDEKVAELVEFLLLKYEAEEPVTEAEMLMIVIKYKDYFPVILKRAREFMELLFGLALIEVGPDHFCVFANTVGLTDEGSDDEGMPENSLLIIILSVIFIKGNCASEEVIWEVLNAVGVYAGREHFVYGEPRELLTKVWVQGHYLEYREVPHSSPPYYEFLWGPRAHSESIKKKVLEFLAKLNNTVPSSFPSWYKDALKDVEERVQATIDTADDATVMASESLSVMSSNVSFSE
inactive: [1] 0.043 | [2] -0.069 | [3] 0.005 | [4] 0.009 | [5] 0.054

MED22 (UniProt Q15528)
Sequence of UniProt Q15528 (Q15528 whole entry, looked up): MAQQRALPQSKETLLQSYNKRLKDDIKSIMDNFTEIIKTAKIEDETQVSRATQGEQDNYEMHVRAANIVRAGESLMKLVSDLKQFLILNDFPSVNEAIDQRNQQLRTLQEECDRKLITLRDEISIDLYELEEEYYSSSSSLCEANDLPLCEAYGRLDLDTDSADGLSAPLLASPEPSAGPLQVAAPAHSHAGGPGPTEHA
inactive: [1] 0.013 | [2] 0.065 | [3] 0.013 | [4] 0.195 | [5] 0

ITM2C (UniProt Q9NQX7)
Sequence of UniProt Q9NQX7 (Q9NQX7 whole entry, looked up): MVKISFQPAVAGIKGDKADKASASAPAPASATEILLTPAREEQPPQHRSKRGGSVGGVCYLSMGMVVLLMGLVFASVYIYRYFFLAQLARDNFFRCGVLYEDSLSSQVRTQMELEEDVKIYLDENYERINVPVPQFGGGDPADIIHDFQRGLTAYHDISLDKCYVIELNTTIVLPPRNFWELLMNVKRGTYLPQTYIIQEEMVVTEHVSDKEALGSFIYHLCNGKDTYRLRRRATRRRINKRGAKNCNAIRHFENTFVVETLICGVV
inactive: [1] -0.077 | [2] 0.007 | [3] 0.122 | [5] -0.121

MED16 (UniProt Q9Y2X0)
Sequence of UniProt Q9Y2X0 (Q9Y2X0 whole entry, looked up): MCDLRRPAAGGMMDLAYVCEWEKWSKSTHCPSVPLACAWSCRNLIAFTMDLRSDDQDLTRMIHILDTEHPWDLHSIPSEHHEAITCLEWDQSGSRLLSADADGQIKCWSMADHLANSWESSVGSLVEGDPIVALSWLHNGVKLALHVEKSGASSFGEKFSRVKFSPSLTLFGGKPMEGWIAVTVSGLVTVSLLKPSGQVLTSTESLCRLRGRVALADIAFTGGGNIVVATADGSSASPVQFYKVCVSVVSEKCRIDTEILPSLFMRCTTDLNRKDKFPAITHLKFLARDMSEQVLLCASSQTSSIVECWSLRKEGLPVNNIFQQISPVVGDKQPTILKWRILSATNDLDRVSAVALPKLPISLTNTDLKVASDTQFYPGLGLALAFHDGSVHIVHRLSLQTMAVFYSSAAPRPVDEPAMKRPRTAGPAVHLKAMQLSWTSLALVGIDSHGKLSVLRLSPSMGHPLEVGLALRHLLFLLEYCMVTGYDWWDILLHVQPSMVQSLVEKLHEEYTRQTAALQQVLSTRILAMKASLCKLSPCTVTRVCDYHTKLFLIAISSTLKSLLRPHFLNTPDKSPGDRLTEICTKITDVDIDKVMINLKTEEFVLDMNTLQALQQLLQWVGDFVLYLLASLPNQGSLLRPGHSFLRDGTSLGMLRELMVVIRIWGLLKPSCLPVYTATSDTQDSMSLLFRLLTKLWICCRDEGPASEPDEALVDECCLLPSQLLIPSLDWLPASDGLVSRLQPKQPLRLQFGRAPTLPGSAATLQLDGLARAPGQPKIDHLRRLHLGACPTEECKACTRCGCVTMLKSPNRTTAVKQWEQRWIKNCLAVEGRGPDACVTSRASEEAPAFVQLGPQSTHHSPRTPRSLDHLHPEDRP
inactive: [1] -0.048 | [2] 0.012 | [3] 0.043 | [4] 0.093 | [5] 0.019

LRFN1 (UniProt Q9P244)
Sequence of UniProt Q9P244 (Q9P244 whole entry, looked up): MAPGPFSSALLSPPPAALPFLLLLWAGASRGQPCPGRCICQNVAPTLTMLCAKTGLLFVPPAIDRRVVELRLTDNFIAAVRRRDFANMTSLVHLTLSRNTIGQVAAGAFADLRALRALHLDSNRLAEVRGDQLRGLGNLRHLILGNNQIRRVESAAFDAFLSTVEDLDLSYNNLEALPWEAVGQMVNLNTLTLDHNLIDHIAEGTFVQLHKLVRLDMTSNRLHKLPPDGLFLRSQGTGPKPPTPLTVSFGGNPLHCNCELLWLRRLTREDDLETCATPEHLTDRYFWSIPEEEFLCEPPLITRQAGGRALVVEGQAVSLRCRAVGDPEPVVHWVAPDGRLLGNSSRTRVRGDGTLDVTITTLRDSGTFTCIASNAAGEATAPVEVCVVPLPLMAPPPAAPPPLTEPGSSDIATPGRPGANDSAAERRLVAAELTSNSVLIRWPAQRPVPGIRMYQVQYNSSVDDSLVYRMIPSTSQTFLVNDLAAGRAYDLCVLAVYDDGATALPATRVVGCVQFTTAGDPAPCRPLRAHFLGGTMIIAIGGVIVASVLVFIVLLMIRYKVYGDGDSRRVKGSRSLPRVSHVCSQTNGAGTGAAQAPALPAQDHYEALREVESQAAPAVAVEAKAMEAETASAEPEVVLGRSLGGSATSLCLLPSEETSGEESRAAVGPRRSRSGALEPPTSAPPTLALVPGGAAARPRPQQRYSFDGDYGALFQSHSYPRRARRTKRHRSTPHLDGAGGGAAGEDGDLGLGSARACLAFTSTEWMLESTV
inactive: [1] -0.069 | [2] 0.183 | [3] 0.042 | [4] -0.02 | [5] -0.411
